Data taken from PubChem BioAssay (NCI).
The panel holds about 79,000 compounds, 15% with a hit somewhere; the sample as a whole holds those more often. Unmarked numbers belong to inactive results. Activity calls are given as the source filed them. No stated cut-off is given here; in the data, active means growth inhibition above about 70%; inactive means the rest.

Experiments:
[1] = NCI Yeast Anticancer Drug Screen. Data for the rad50 strain (AID 155);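 further: 0% = growth of vehicle-only cultures of the same strain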; conditions: S. cerevisiae rad50 strain growth inhibition, stronger effect = higher value
Method in brief: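 Inhibition values express reduced yeast growth in compound-treated cultures relative to vehicle-treated controls.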

[2] = NCI Yeast Anticancer Drug Screen. Data for the mec2-1 strain (AID 157); conditions: S. cerevisiae mec2-1 strain, stronger effect = higher value
Method in brief: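 Strain: mec2-1 (DNA repair/cell cycle alteration). Compound exposure, then growth measured; inhibition expressed relative to vehicle.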

[3] = NCI Yeast Anticancer Drug Screen. Data for the sgs1 mgt1 strain (AID 161);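 further: 0% = growth of cultures given vehicle only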; conditions: S. cerevisiae sgs1 mgt1 strain, stronger effect = higher value
Method in brief: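 Mutant yeast exposed to compound; growth scored against vehicle-only wells.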

[4] = NCI Yeast Anticancer Drug Screen. Data for the cln2 rad14 strain (AID 165);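 further: 0% = growth equal to vehicle treated cultures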; conditions: S. cerevisiae cln2 rad14 strain, stronger effect = higher value
Method in brief: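 Compounds are applied to the cln2 rad14 yeast strain, and growth is then compared with that of vehicle-treated cultures to give inhibition.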

[5] = NCI Yeast Anticancer Drug Screen. Data for the bub3 strain (AID 167); conditions: S. cerevisiae bub3 mutant strain, stronger effect = higher value
Method in brief: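 Steps: expose the mutant yeast strain to compound; grow alongside vehicle-treated cultures; measure growth; express inhibition against the vehicle cultures.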

[6] = NCI Yeast Anticancer Drug Screen. Data for the mlh1 rad18 strain (AID 175); conditions: S. cerevisiae mlh1 rad18 strain growth inhibition, stronger effect = higher value
Method in brief: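 Read-out is yeast growth inhibition, calculated against vehicle-only controls. The compound was applied to a strain engineered with DNA damage repair alterations.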

[7] = at 5.0 µM (retest, dose inferred, filed as 0.5)
[8] = at 50.0 µM (retest, dose inferred, filed as 5.0)

O=Cc1ccc(O)cc1O
growth inhibition [1, 7]: 8%
growth inhibition [1, 8]: 24%
growth inhibition ([1]; at 50.0 µM): 58.5%
growth inhibition [2, 7]: 8%
growth inhibition [2, 8]: 16%
growth inhibition ([2]; at 50.0 µM): 29.6%
growth inhibition [3, 7]: 7%
growth inhibition [3, 8]: 15%
growth inhibition ([3]; at 50.0 µM): 25.8%
growth inhibition [4, 7]: 4%
growth inhibition [4, 8]: 14%
growth inhibition ([4]; at 50.0 µM): -38.6%
growth inhibition [5, 7]: 7%
growth inhibition [5, 8]: 10%
growth inhibition ([5]; at 50.0 µM): 55.4%
growth inhibition [6, 7]: 1%
growth inhibition [6, 8]: 13%
growth inhibition ([6]; at 50.0 µM): 59%

O=C1c2ccccc2-c2nc3ncccc3cc21
growth inhibition [1, 7]: 27%
growth inhibition [1, 8]: 93% (active)
growth inhibition ([1]; at 50.0 µM): 95.7% (active)
growth inhibition [2, 7]: 6%
growth inhibition [2, 8]: 83% (active)
growth inhibition ([2]; at 50.0 µM): 56.1%
growth inhibition [3, 7]: 4%
growth inhibition [3, 8]: 78% (active)
growth inhibition ([3]; at 50.0 µM): 42.2%
growth inhibition [4, 7]: 6%
growth inhibition [4, 8]: 63%
growth inhibition ([4]; at 50.0 µM): 57.9%
growth inhibition [5, 7]: 4%
growth inhibition [5, 8]: 57%
growth inhibition ([5]; at 50.0 µM): 79.4% (active)
growth inhibition [6, 7]: -5%
growth inhibition [6, 8]: 88% (active)
growth inhibition ([6]; at 50.0 µM): 71.4% (active)

O=C(O)CC1c2ccccc2-c2ccccc21
growth inhibition [1, 7]: -5%
growth inhibition [1, 8]: 36%
growth inhibition ([1]; at 50.0 µM): 87.7% (active)
growth inhibition [2, 7]: -24%
growth inhibition [2, 8]: 24%
growth inhibition ([2]; at 50.0 µM): 64.5%
growth inhibition [3, 7]: -4%
growth inhibition [3, 8]: 31%
growth inhibition ([3]; at 50.0 µM): 78.7% (active)
growth inhibition [4, 7]: -3%
growth inhibition [4, 8]: 54%
growth inhibition ([4]; at 50.0 µM): 43.9%
growth inhibition [5, 7]: -6%
growth inhibition [5, 8]: 82% (active)
growth inhibition ([5]; at 50.0 µM): 82.8% (active)
growth inhibition [6, 7]: -7%
growth inhibition [6, 8]: 67%
growth inhibition ([6]; at 50.0 µM): 79.3% (active)

CCc1ccccc1NC1=C(Cl)C(=O)c2ccccc2C1=O
growth inhibition [1, 7]: 99% (active)
growth inhibition [1, 8]: 98% (active)
growth inhibition ([1]; at 50.0 µM): -1.85%
growth inhibition [2, 7]: 100% (active)
growth inhibition [2, 8]: 99% (active)
growth inhibition ([2]; at 50.0 µM): 10.8%
growth inhibition [3, 7]: 100% (active)
growth inhibition [3, 8]: 99% (active)
growth inhibition ([3]; at 50.0 µM): 1.85%
growth inhibition [4, 7]: 77% (active)
growth inhibition [4, 8]: 99% (active)
growth inhibition ([4]; at 50.0 µM): -20.3%
growth inhibition [5, 7]: 99% (active)
growth inhibition [5, 8]: 99% (active)
growth inhibition ([5]; at 50.0 µM): -0.2%
growth inhibition [6, 7]: 99% (active)
growth inhibition [6, 8]: 98% (active)
growth inhibition ([6]; at 50.0 µM): 10%

O=[N+]([O-])c1ccc(Sc2ccc([N+](=O)[O-])o2)cc1
growth inhibition [1, 7]: 95% (active)
growth inhibition [1, 8]: 99% (active)
growth inhibition ([1]; at 50.0 µM): 13.9%
growth inhibition [2, 7]: 94% (active)
growth inhibition [2, 8]: 100% (active)
growth inhibition ([2]; at 50.0 µM): 16.5%
growth inhibition [3, 7]: 95% (active)
growth inhibition [3, 8]: 100% (active)
growth inhibition ([3]; at 50.0 µM): 52.1%
growth inhibition [4, 7]: 89% (active)
growth inhibition [4, 8]: 99% (active)
growth inhibition ([4]; at 50.0 µM): -9.05%
growth inhibition [5, 7]: 98% (active)
growth inhibition [5, 8]: 99% (active)
growth inhibition ([5]; at 50.0 µM): 60.7%
growth inhibition [6, 7]: 97% (active)
growth inhibition [6, 8]: 99% (active)
growth inhibition ([6]; at 50.0 µM): 59.8%

C[C@]12CC[C@@H]3c4ccc(O)cc4CC[C@H]3[C@@H]1CC[C@@H]2NCCCCCCO
growth inhibition [1, 7]: 21%
growth inhibition [1, 8]: 25%
growth inhibition ([1]; at 50.0 µM): 14.6%
growth inhibition [2, 7]: 18%
growth inhibition [2, 8]: 19%
growth inhibition ([2]; at 50.0 µM): 48.6%
growth inhibition [3, 7]: 18%
growth inhibition [3, 8]: 38%
growth inhibition ([3]; at 50.0 µM): 34.4%
growth inhibition [4, 7]: 26%
growth inhibition [4, 8]: 31%
growth inhibition ([4]; at 50.0 µM): -13.2%
growth inhibition [5, 7]: 15%
growth inhibition [5, 8]: 34%
growth inhibition ([5]; at 50.0 µM): -6.1%
growth inhibition [6, 7]: 21%
growth inhibition [6, 8]: 37%
growth inhibition ([6]; at 50.0 µM): -3.2%

O=C1OC(=O)C2C1C1C(c3ccccc3)=C(c3ccccc3)C2(O)C2C(=O)OC(=O)C12 (configuration not stated)
growth inhibition [1, 7]: 25%
growth inhibition [1, 8]: 25%
growth inhibition ([1]; at 50.0 µM): 76.2% (active)
growth inhibition [2, 7]: 7%
growth inhibition [2, 8]: 7%
growth inhibition ([2]; at 50.0 µM): 81% (active)
growth inhibition [3, 7]: 16%
growth inhibition [3, 8]: 16%
growth inhibition ([3]; at 50.0 µM): 69.7%
growth inhibition [4, 7]: 17%
growth inhibition [4, 8]: 17%
growth inhibition ([4]; at 50.0 µM): 52.5%
growth inhibition [5, 7]: 4%
growth inhibition [5, 8]: 4%
growth inhibition ([5]; at 50.0 µM): 74% (active)
growth inhibition [6, 7]: 18%
growth inhibition [6, 8]: 18%
growth inhibition ([6]; at 50.0 µM): 29.7%

Cc1cc(=O)[nH]c(NN2C(Cl)C(=O)C2c2ccc(O)cc2)n1 (configuration not stated)
growth inhibition [1, 7]: -14%
growth inhibition [1, 8]: 81% (active)
growth inhibition ([1]; at 50.0 µM): 82.2% (active)
growth inhibition [2, 7]: -9%
growth inhibition [2, 8]: 82% (active)
growth inhibition ([2]; at 50.0 µM): 67.2%
growth inhibition [3, 7]: -5%
growth inhibition [3, 8]: 68%
growth inhibition ([3]; at 50.0 µM): 79.5% (active)
growth inhibition [4, 7]: 14%
growth inhibition [4, 8]: 63%
growth inhibition ([4]; at 50.0 µM): 53.6%
growth inhibition [5, 7]: 7%
growth inhibition [5, 8]: 94% (active)
growth inhibition ([5]; at 50.0 µM): 78.3% (active)
growth inhibition [6, 7]: 7%
growth inhibition [6, 8]: 92% (active)
growth inhibition ([6]; at 50.0 µM): 71.3% (active)

O=C(CBr)Nc1ccc(Cc2ccc(NC(=O)CBr)cc2)cc1
growth inhibition [1, 7]: 11%
growth inhibition [1, 8]: -4%
growth inhibition ([1]; at 50.0 µM): 97.3% (active)
growth inhibition [2, 7]: 20%
growth inhibition [2, 8]: 0%
growth inhibition ([2]; at 50.0 µM): 98.7% (active)
growth inhibition [3, 7]: 35%
growth inhibition [3, 8]: -4%
growth inhibition ([3]; at 50.0 µM): 98.2% (active)
growth inhibition [4, 7]: 24%
growth inhibition [4, 8]: -2%
growth inhibition ([4]; at 50.0 µM): 97.1% (active)
growth inhibition [5, 7]: 17%
growth inhibition [5, 8]: 0%
growth inhibition ([5]; at 50.0 µM): 98.1% (active)
growth inhibition [6, 7]: 25%
growth inhibition [6, 8]: 1%
growth inhibition ([6]; at 50.0 µM): 97.2% (active)
